Consider 40 molecules from PubChem BioAssay (Tox21).

Records with an inconclusive call do not appear. A number with no mark means an inactive call. Calls of active or inactive are those of the source. Calls follow the shape of the dose curve; as a rule, active = well fitted cell-killing curve with a large enough effect in the repeat runs; inconclusive = weak or mixed curves, or effect the other way; inactive = flat fitted curve, though single readings scatter.
% is scaled to controls: 0 for no effect and ±100 for the full control effect.

The nature of this assay: qHTS assay to identify small molecule antagonists of the androgen receptor (AR) signaling pathway using the MDA cell line - cell viability counter screen (AID 743041; also: nearly all actives have a fitted effect of over 45% in size). Particulars: MDA-kb2 viability, CellTiter-Fluor, 16 h, cells co-treated with R1881 androgen agonist; series mostly up to 70.3 µM; viability change, negative = cytotoxic: at the top concentration. The text has this: National Center for Advancing Translational Sciences [NCATS]
NIH Chemical Genomics Center [NCGC]
U.S. Environmental Protection Agency [EPA]
National Institutes of Environmental Health Sciences [NIEHS]
National Toxicology Program [NTP]
U.S. Food and Drug Administration [FDA]
Androgen receptor (AR), a nuclear hormone receptor, plays a critical role in AR-dependent prostate cancer and other androgen related diseases. Endocrine disrupting chemicals (EDCs) and their interactions with steroid hormone receptors like AR may cause disruption of normal endocrine function as well as interfere with metabolic homeostasis, reproduction, developmental and behavioral functions. To identify the compounds that inhibit AR signaling, MDA-kb2 AR-luc cell line (from ATCC, deposited by Wilson et al.) was used to screen the Tox21 10K compound library. MDA-kb2 AR-luc cell line is human breast carcinoma cell line that was stably transfected with a luciferase reporter gene under control of the MMTV promoter containing response elements for both androgen receptor (AR) and glucocorticoid receptor (GR). The cytotoxicity of the Tox21 compound library against the MDA-kb2 AR-luc cell line was tested in parallel by measuring the cell viability using CellTiter-Fluor assay (Promega, Madison, WI) in the same wells.
Tox21 Assay Protocol Summary:
MDA-kb2 AR-luc cells were dispensed at 3,000 cells/4 uL/well of culture medium into white wall/solid-bottom 1536-well plates using a Multidrop Combi (ThermoFisher Scientific, Waltham, MA) dispenser. After the assay plates were incubated at a 37C and 0% CO2 for 5 hr, 23 nL of compounds dissolved in DMSO, positive controls or DMSO only was transferred to the assay plate by a Pintool station (Kalypsys, San Diego, CA), followed by addition of 1 uL of agonist (R1881) in culture medium using a Bioraptr Flying Reagent Dispenser (FRD) workstation (Beckman Coulter, Indianapolis, IN, USA). The plates were incubated at a 37C and 0% CO2 for 16 h. After 15.5 h incubation, 1uL of CellTiter-Fluor reagent (Promega) was added using a Bioraptr FRD to each plate for measuring cytotoxicity. The fluorescence intensity was quantified on a ViewLux plate reader (PerkinElmer, Shelton, CT) following 30 min incubation at 37C and 0% CO2.
In general terms: Quantitative high-throughput screening tests each substance at several concentrations.
Take `O=C(O)Cc1ccc(Cl)cc1Cl`: the “viability change, negative = cytotoxic” value was 8.11%.
The same measure, in the same setting: the same measure for `CCNC(=O)C1CC(C)CCC1C(C)C` (stereo not given): 12.9%.
Same read-out and setting: the same measure for `O=C(O)c1ccc(Cl)cc1Cl`: -5.14% [at 95 µM]; for `CCOc1cc([N+](=O)[O-])c(OCC)cc1N1CCOCC1`: -1.44%; for `O=Cc1ccc(Cl)c(Cl)c1`: -16.1% [at 95 µM].
In the case of `CCC(C)NC(N)=O` (stereo not given), the “viability change, negative = cytotoxic” value is -1.3%.
In the case of `O=C(NCC(O)CO)c1c(I)c(C(=O)NCC(O)CO)c(I)c(N(CCO)C(=O)CO)c1I` (stereo not given), the “viability change, negative = cytotoxic” value is 1.17% [at 32.5 µM].
Still for that read-out and setting: the same measure for `C=C(C)C(=O)OCc1ccccc1`: -3.35%; for `Nc1ncnc(Nc2ccccc2)n1`: 6.05%; for `CN=C(NC#N)Nc1ccc(C2=NNC(=O)CC2C)cc1` (stereo not given): 4.29%.
On the same count and under the same terms, the same measure for `CC(=O)NCc1c(I)c(NC(C)=O)c(I)c(C(=O)O)c1I`: -4.81%; for `CCCCCCCCSCC`: 7.2%; for `COC(=O)[C@@H]1[C@H]2C[C@H]3c4[nH]c5ccccc5c4CCN3C[C@@H]2CC[C@@H]1O`: 1.12%.
Same read-out and setting: the same measure for `CC(=O)N[C@@H](CCC(=O)O)C(=O)O`: 1.61%; for `NC(CO)C(=O)NNCc1ccc(O)c(O)c1O` (stereo not given): -4.47%.
With `CCCCCCCC/C=C\CCCCCCCC(=O)OCCCC`, the “viability change, negative = cytotoxic” value was 3.57% [at 32.5 µM].
Regarding `C[Si](C)=O`, the viability change, negative = cytotoxic is -9.84% [at 8.47 µM].
Same read-out and setting: the same measure for `NS(=O)(=O)c1ccc(NC(=O)CCC(=O)O)cc1`: 4.71%.
Same read-out and setting: the same measure for `CCO[Si](CCCS)(OCC)OCC`: 4.88%.
On the same count and under the same terms, the same measure for `COc1ccc2c(c1)C(=O)N(CCc1ccc(S(=O)(=O)NC(=O)NC3CCCCC3)cc1)C(=O)C2(C)C`: 5.05% [at 32.5 µM]; for `CCCCCCCCCCl`: 4.51% [at 95 µM].
With `COc1cc2c(cc1OC)[C@@H]1CC(=O)[C@@H](CC(C)C)CN1CC2`, the “viability change, negative = cytotoxic” value was 11.6%.
On to `N[C@@H](CCC(=O)N[C@@H](CS)C(=O)NCC(=O)O)C(=O)O`, for which the “viability change, negative = cytotoxic” value was 2.41%.
Still for that read-out and setting: the same measure for `CCCCOCCOC(=O)COc1nc(Cl)c(Cl)cc1Cl`: -2.81%; for `C=C(C)C(=O)OCCOP(=O)(O)OCCOC(=O)C(=C)C`: 0.177%.
Still for that read-out and setting: the same measure for `COC(=O)CCCCCCCC(=O)OC`: -5.54%; for `C=C(C)C(=O)OCCNC(C)(C)C`: -0.91%; for `COc1cc(NS(=O)(=O)c2ccc(N)cc2)nc(OC)n1`: 6.82% [at 32.5 µM].
On the same count and under the same terms, the same measure for `CN(C)c1ccc(C=O)cc1`: 2.41%.
For `O=C(NCCc1c[nH]c2ccccc12)c1cccnc1`, the “viability change, negative = cytotoxic” value is -3.41%.
The same measure, in the same setting: the same measure for `CC(C)NCC(O)COc1cccc2[nH]ccc12` (stereo not given): 0.283%; for `CC(C)(C)OC(=O)c1ccc(O)cc1`: 0.0931%.
On the same count and under the same terms, the same measure for `C[C@H](N)[C@H](O)c1cccc(O)c1`: 5.27% [at 32.5 µM]; for `CC(C)C[C@H](NC(=O)CNC(=O)[C@H](Cc1ccc(O)cc1)NC(=O)[C@H](CO)NC(=O)[C@H](Cc1c[nH]c2ccccc12)NC(=O)[C@H](Cc1cnc[nH]1)NC(=O)[C@@H]1CCC(=O)N1)C(=O)N[C@@H](CCCN=C(N)N)C(=O)N1CCC[C@H]1C(=O)NCC(N)=O` (stereo in doubt): 6.5%; for `CC1=CCC(C(C)C)=CC1`: -3.36%.
The same measure, in the same setting: the same measure for `CCCCC(CC)COCCO` (stereo not given): 21.3%; for `CC(C(=O)O)c1ccc2c(c1)CC(=O)c1ccccc1S2` (stereo not given): -4.98%.
With `O=C1O[C@@H]2[C@@H](O)[C@H](O)O[C@@H]2[C@H]1O`, the Potency entry is “inactive”.
On to `CCCCCOC(=O)CCC`, for which the “viability change, negative = cytotoxic” value was 0.629%.
For `O=C(/N=N/C(=O)OCc1ccccc1)OCc1ccccc1`, the “viability change, negative = cytotoxic” value was 10.5%.
